Where “and” joins values, the source holds several entries; their conditions need not be identical. Equal values may be shown once. For part of these data: Results with a measured potency or affinity are listed apart. Calls of active or inactive are those of the source. Rule as the data show it, unless noted: active = parasite load remaining mostly below about 12% (no sharp cut-off); inactive = mostly above about 10%.
Tests used:
[1] = polyglutamine-triggered caspase-3 activation inhibitors, cell-based (AID 1583); conditions: polyglutamine-induced caspase-3 activation, cell assay; stronger effect = higher value;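 tested at 10 µM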
[2] = suppressors of polyQ aggregation in yeast, 75Q-TubU reporter (AID 1593); conditions: Yeast 75Q polyglutamine aggregation reporter
[3] = rescue of polyQ-huntingtin neuronal dysfunction in worms, whole organism, C. elegans mechanosensory neurons, N-terminal huntingtin (AID 1599); conditions: touch response, stronger effect = higher value
[4] = inhibitors of mitochondrial cytochrome c release, biochemical, purified mitochondria (AID 1603); conditions: stronger effect = lower value;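 also: mouse liver mitochondria challenged with calcium chloride; signal normalized to the plate average as 100%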
[5] = inhibitors of polyQ protein aggregation (AID 1604); conditions: polyglutamine-induced protein aggregation inhibition assay; stronger effect = higher value; tested at 2.5 µM
[6] = enhancers of glutamate uptake in motor neurons, MN-1 cell line (AID 1612); conditions: MN-1 motor neuron cells, stronger effect = higher value;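 also: tested at 1 µM final; 0% = mean of DMSO vehicle wells on each plate; positive means more glutamate uptake than control and negative means less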
[7] = reducers of polyQ inclusions in PC12 cells, cell-based, NGF-treated PC12, GFPQ80 (AID 1614); conditions: PC12 NGF-treated GFP-polyQ80 inclusion reduction;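 also: lower means fewer inclusions and 0 means no inclusions at all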
[8] = suppressors of polyglutamine aggregation in yeast, 75Q-TubH (AID 1616); conditions: S. cerevisiae 75Q-TubH polyglutamine aggregation suppression; stronger effect = higher value
[9] = liver-stage malaria parasite growth inhibition, primary screen, cell-based, HepG2, luciferase luminescence, HepG2 viability (AID 624349);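 also: 100% = mean of DMSO negative control wells on the same plate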; conditions: P. berghei liver stage in HepG2, luciferase luminescence, concentration not given here; parasite load remaining: stronger effect = lower value; viability: measured here: HepG2 viability without parasites
[10] = differential killing of epithelial or mesenchymal cells, primary screen, imaging, PC-3E GFP, TEM4-18 mCherry, co-culture (AID 1345086;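 active = compounds killing one labelled cell type while sparing the other, by normalised counts and ratio limits, not self-fluorescent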;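 as to all read-outs here: cells exposed to compound for 72 h before imaging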;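 as to red/green cell ratio (normalised): normalised mesenchymal count divided by normalised epithelial count so high means epithelial killing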); conditions: imaging cell counts, at 1 µM; for red/green cell ratio (normalised): actives lie on both sides, counts scaled to control wells, 1 = unselective
[11] = sensitizers of A549 cells to miR-34 induction, primary screen, imaging, A549 dox-inducible miR-34, nuclei and caspase counts (AID 1347080;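 active = compounds whose cell count with miR-34 switched on is under 0.7 times the count with it off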); conditions: A549 miR-34 inducible, Hoechst nuclei count, 48 h
[12] = viability rescue of complex I mutant cybrids, primary screen, cell-based, galactose medium, ATP luminescence (AID 1645843;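 active = z-score of at least 1.8 in each of two replicates, scored against plate mean and spread of sample wells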;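 also: positive z means more ATP and so rescue of galactose-driven cybrid death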); conditions: complex I mutant cybrid cells, 72 h, stronger effect = higher value
[13] = measured here: epithelial PC-3E GFP cell survival
[14] = measured here: mesenchymal TEM4-18 mCherry cell survival
[15] = stronger effect = lower value, cell number ratio, induced over uninduced
[16] = measured here: relative caspase fold change +Dox/-Dox
[17] = measured here: total cells with miR-34 induction, stronger effect = lower value
[18] = measured here: total cells without miR-34 induction

CN[C@@H]1C(O)[C@@H](O[C@@H]2[C@@H](O)[C@H](O[C@H]3OC(CN)=CC[C@H]3N)[C@@H](N)C[C@H]2N)OC[C@]1(C)O (some centres not stated)
inhibition [1]: 11.9% | score [2]: 1.54 | rescue above control [3]: -2.25 | cytochrome c release ratio [4]: 1.22 | inhibition of aggregation [5]: 66.2% | glutamate uptake change [6]: -12% | inclusion score [7]: 2 | aggregation suppression score [8]: 1.05 | parasite load remaining [9]: 96.3% (inactive) and 41.6% (inactive) | viability [9]: 74.6% and 94.8% | red/green cell ratio (normalised) [10]: 1.18 (inactive) | normalised cell number [10, 13]: 1.02 | normalised cell number [10, 14]: 1.2 | fold change [11, 15]: 0.967 (inactive) | fold change [11, 16]: 4.46 | cell count [11, 17]: 11400 | cell count [11, 18]: 11800

C[C@]12CCC3c4ccc(OS(=O)(=O)O)cc4CCC3C1CCC2=O (some centres not stated)
parasite load remaining [9]: 45.1% (inactive) | viability [9]: 102% | red/green cell ratio (normalised) [10]: 0.91 (inactive) | normalised cell number [10, 13]: 0.94 | normalised cell number [10, 14]: 0.86 | fold change [11, 15]: 0.918 (inactive) and 0.865 (inactive) | fold change [11, 16]: 1.03 and 4.55 | cell count [11, 17]: 9150 and 11800 | cell count [11, 18]: 9970 and 13700 | z-score [12]: 0.9 (inactive)

CC12CCC3C(=CCc4cc(O)ccc43)C1CCC2=O (configuration not stated)
inhibition [1]: -18.1% | score [2]: 0.86 | rescue above control [3]: 0.8 | cytochrome c release ratio [4]: 0.66 | inhibition of aggregation [5]: 84.7% | glutamate uptake change [6]: 1.39% | aggregation suppression score [8]: 0.518 | parasite load remaining [9]: 112% (inactive) and 14% (inactive) | viability [9]: 72.6% and 110% | red/green cell ratio (normalised) [10]: 1.28 (inactive) | normalised cell number [10, 13]: 1.14 | normalised cell number [10, 14]: 1.45 | fold change [11, 15]: 0.897 (inactive) | fold change [11, 16]: 0.851 | cell count [11, 17]: 11100 | cell count [11, 18]: 12400

CCCCCC(=O)O[C@]1(C(C)=O)CCC2C3CCC4=CC(=O)CC[C@]4(C)C3CC[C@@]21C (some centres not stated)
inhibition [1]: 18.1% | score [2]: -0.83 | rescue above control [3]: -3.14 | cytochrome c release ratio [4]: 0.32 | inhibition of aggregation [5]: 35% | glutamate uptake change [6]: 9.62% | aggregation suppression score [8]: 0.43 | parasite load remaining [9]: 13.1% (inactive) and 0.105% (inactive) | viability [9]: 72.1% and 76.8% | red/green cell ratio (normalised) [10]: 1.01 (inactive) | normalised cell number [10, 13]: 1.08 | normalised cell number [10, 14]: 1.09 | fold change [11, 15]: 0.912 (inactive) | fold change [11, 16]: 1.72 | cell count [11, 17]: 7140 | cell count [11, 18]: 7840

C#C[C@]1(OC(C)=O)CCC2C3CCC4=CC(=O)CC[C@@H]4C3CC[C@@]21C (some centres not stated)
inhibition [1]: 17.5% | score [2]: 0.07 | rescue above control [3]: 0.31 | cytochrome c release ratio [4]: 1.09 | inhibition of aggregation [5]: 7.32% | glutamate uptake change [6]: 12.7% | aggregation suppression score [8]: 0.237 | parasite load remaining [9]: 88.9% (inactive) and 45.6% (inactive) | viability [9]: 69.5% and 94.9% | red/green cell ratio (normalised) [10]: 1.18 (inactive) | normalised cell number [10, 13]: 1 | normalised cell number [10, 14]: 1.17 | fold change [11, 15]: 0.881 (inactive) | fold change [11, 16]: 2.11 | cell count [11, 17]: 10900 | cell count [11, 18]: 12400

C[C@@H]1CC2C3C[C@H](F)C4=CC(=O)C=C[C@]4(C)[C@@]3(F)[C@@H](O)C[C@]2(C)[C@@]1(O)C(=O)CO (some centres not stated)
inhibition [1]: 14.1% | score [2]: 1.53 | rescue above control [3]: 11.3 | cytochrome c release ratio [4]: 1.19 | inhibition of aggregation [5]: 57.7% | glutamate uptake change [6]: 16.9% | inclusion score [7]: 2 | aggregation suppression score [8]: 0.927 | parasite load remaining [9]: 21.3% (inactive) | viability [9]: 92.2% | red/green cell ratio (normalised) [10]: 1.15 (inactive) | normalised cell number [10, 13]: 1.15 | normalised cell number [10, 14]: 1.33 | fold change [11, 15]: 0.92 (inactive) | fold change [11, 16]: 1.86 | cell count [11, 17]: 7830 | cell count [11, 18]: 8520

Nc1ncnc2c1ncn2C1O[C@H](COP(=O)(O)O)[C@@H](O)[C@H]1O (some centres not stated)
inhibition [1]: 5.37% | score [2]: 1.5 | rescue above control [3]: 1.04 | cytochrome c release ratio [4]: 0.86 | inhibition of aggregation [5]: 92.6% | glutamate uptake change [6]: -13.1% | inclusion score [7]: 2 | aggregation suppression score [8]: 1.2 | parasite load remaining [9]: 124% (inactive) and 48.3% (inactive) | viability [9]: 75.9% and 108% | red/green cell ratio (normalised) [10]: 0.96 (inactive) | normalised cell number [10, 13]: 1.18 | normalised cell number [10, 14]: 1.13 | fold change [11, 15]: 0.861 (inactive) | fold change [11, 16]: 1.84 | cell count [11, 17]: 11700 | cell count [11, 18]: 13600

Cc1onc(-c2ccccc2)c1C(=O)NC1C(=O)N2[C@@H]1SC(C)(C)[C@@H]2C(=O)O (some centres not stated)
inhibition [1]: 7.8% | score [2]: 1.09 | rescue above control [3]: 17.4 | cytochrome c release ratio [4]: 0.85 | inhibition of aggregation [5]: -11.1% | glutamate uptake change [6]: -21.8% | inclusion score [7]: 2 | aggregation suppression score [8]: 1.34 | parasite load remaining [9]: 86.3% (inactive) and 60.5% (inactive) | viability [9]: 72.2% and 86.2% | red/green cell ratio (normalised) [10]: 0.97 (inactive) | normalised cell number [10, 13]: 1.16 | normalised cell number [10, 14]: 1.12 | fold change [11, 15]: 0.832 (inactive) | fold change [11, 16]: 1.09 | cell count [11, 17]: 11300 | cell count [11, 18]: 13500

CCC(=O)O[C@]1(C(=O)CCl)[C@@H](C)CC2C3CCC4=CC(=O)C=C[C@]4(C)[C@@]3(F)[C@@H](O)C[C@@]21C (some centres not stated)
inhibition [1]: -7.85% | score [2]: 0.96 | rescue above control [3]: 0.61 | cytochrome c release ratio [4]: 1.1 | inhibition of aggregation [5]: 51% | glutamate uptake change [6]: 19.7% | inclusion score [7]: 2 | aggregation suppression score [8]: 1.08 | parasite load remaining [9]: 202% (inactive) and 73.8% (inactive) | viability [9]: 86% and 95.6% | red/green cell ratio (normalised) [10]: 1.11 (inactive) | normalised cell number [10, 13]: 1.12 | normalised cell number [10, 14]: 1.25 | fold change [11, 15]: 0.913 (inactive) | fold change [11, 16]: 3.26 | cell count [11, 17]: 7630 | cell count [11, 18]: 8360

CN1C2CC[C@@H]1CC(OC(=O)[C@H](CO)c1ccccc1)C2 (some centres not stated)
inhibition [1]: 10% | score [2]: 1.23 | rescue above control [3]: 0.71 | cytochrome c release ratio [4]: 1.28 | inhibition of aggregation [5]: 89.7% | glutamate uptake change [6]: -13.3% | inclusion score [7]: 2 | aggregation suppression score [8]: 1.46 | parasite load remaining [9]: 85.7% (inactive) and 75.8% (inactive) | viability [9]: 72.7% and 94.9% | red/green cell ratio (normalised) [10]: 0.96 (inactive) | normalised cell number [10, 13]: 1.11 | normalised cell number [10, 14]: 1.07 | fold change [11, 15]: 0.837 (inactive) | fold change [11, 16]: 0.536 | cell count [11, 17]: 10500 | cell count [11, 18]: 12600

C#C[C@]1(O)CCC2C3CCC4=CC(=O)CC[C@@H]4C3CC[C@@]21CC (some centres not stated)
inhibition [1]: 13.1% | score [2]: 1.25 | rescue above control [3]: 7 | cytochrome c release ratio [4]: 0.87 | inhibition of aggregation [5]: 11.1% | glutamate uptake change [6]: -5.94% | inclusion score [7]: 2 | aggregation suppression score [8]: 1.03 | parasite load remaining [9]: 86.4% (inactive) and 40.3% (inactive) | viability [9]: 65.9% and 90.1% | red/green cell ratio (normalised) [10]: 1.08 (inactive) | normalised cell number [10, 13]: 0.78 | normalised cell number [10, 14]: 0.84 | fold change [11, 15]: 0.867 (inactive) | fold change [11, 16]: 2.88 | cell count [11, 17]: 10400 | cell count [11, 18]: 12000

— PubChem BioAssay
